In PubChem BioAssay (NCI) one finds growth inhibition data, which are given here for ten molecules.

The nature of assay [1]: NCI Yeast Anticancer Drug Screen. Data for the rad50 strain (AID 155).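 Note: 0% = growth of vehicle-only cultures of the same strain.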 The conditions noted are these: S. cerevisiae rad50 strain growth inhibition, stronger effect = higher value. Put shortly: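 DNA repair mutant yeast, compound exposure, growth read-out; inhibition is taken relative to vehicle.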
A short description of assay [2]: NCI Yeast Anticancer Drug Screen. Data for the mec2-1 strain (AID 157). As to conditions: S. cerevisiae mec2-1 strain, stronger effect = higher value. The essentials:
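Vehicle-treated cultures served as reference for growth inhibition of compound-exposed mec2-1 yeast.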

The nature of assay [3]: NCI Yeast Anticancer Drug Screen. Data for the sgs1 mgt1 strain (AID 161).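 Note: 0% = growth of cultures given vehicle only.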 The conditions noted are these: S. cerevisiae sgs1 mgt1 strain, stronger effect = higher value. Put shortly: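 Read-out: growth inhibition vs vehicle controls. Cells: mutant yeast strain deficient in DNA damage repair.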
Assay [4] is described as follows: NCI Yeast Anticancer Drug Screen. Data for the cln2 rad14 strain (AID 165).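 Note: 0% = growth equal to vehicle treated cultures.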 The conditions noted are these: S. cerevisiae cln2 rad14 strain, stronger effect = higher value. Put shortly: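 Each compound was tested on cln2 rad14 yeast. Inhibition of growth was calculated against vehicle-exposed controls.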
The nature of assay [5]: NCI Yeast Anticancer Drug Screen. Data for the bub3 strain (AID 167). As to conditions: S. cerevisiae bub3 mutant strain, stronger effect = higher value. Put shortly:
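In this screen, a yeast mutant lacking normal mitotic checkpoint function is challenged with compound. Relative growth versus vehicle gives the inhibition value.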

Assay [6] is described as follows: NCI Yeast Anticancer Drug Screen. Data for the mlh1 rad18 strain (AID 175). The conditions noted are these: S. cerevisiae mlh1 rad18 strain growth inhibition, stronger effect = higher value. Put shortly:
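Vehicle-treated cultures served as the reference for growth inhibition in a yeast strain carrying DNA damage repair alterations exposed to each compound.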

[7] abbreviates: at 5.0 µM (retest, dose inferred, filed as 0.5).
The mark [8] stands for this setting: at 50.0 µM (retest, dose inferred, filed as 5.0).

This is part of a sample that, as a whole, favours compounds with a hit. Of some 79,000 tested, about 15% had one in any assay. Unmarked numbers belong to inactive results. Active and inactive are the calls of the source. Cut-off read from the data, not from the text of the source: active = growth inhibition above about 70%; inactive = the rest.

Take `CC(=O)NCC1OC2COC(c3ccccc3)OC2C(NC(=O)c2ccccc2)C1OC(=O)c1ccccc1` (stereo not given): the growth inhibition in assay [1] (setting [7]) was 15%; in assay [1] (setting [8]), 10%; in assay [1] (at 50.0 µM) it was 22.4%; in assay [2] (setting [7]), 15%; in assay [2] (setting [8]), 10%; in assay [2] (at 50.0 µM), 11.8%. The growth inhibition in assay [3] (setting [7]) is -11%; in assay [3] (setting [8]), -13%; in assay [3] (at 50.0 µM), 2.3%; in assay [4] (setting [7]), 6%; in assay [4] (setting [8]), -15%; in assay [4] (at 50.0 µM), 6.7%. In addition, the growth inhibition was 8% in assay [5] (setting [7]); 5% in assay [5] (setting [8]); 7.55% in assay [5] (at 50.0 µM); 15% in assay [6] (setting [7]); 9% in assay [6] (setting [8]); 91.3% (active) in assay [6] (at 50.0 µM).
Consider `CS(=O)(=O)N\N=C1/C=C\C(=N/NS(C)(=O)=O)CCc2ccc(cc2)CC1`, for which the growth inhibition in assay [1] (setting [7]) is -1%; in assay [1] (setting [8]) it was 77% (active); in assay [1] (at 50.0 µM), 86.3% (active); in assay [2] (setting [7]), 7%; in assay [2] (setting [8]), 96% (active); in assay [2] (at 50.0 µM) it was 88.8% (active). The growth inhibition in assay [3] (setting [7]) is -34%; in assay [3] (setting [8]) it was 92% (active); in assay [3] (at 50.0 µM) it was 93.3% (active); in assay [4] (setting [7]), -1%; in assay [4] (setting [8]), 19%; in assay [4] (at 50.0 µM) it was 39.6%. Moreover, the growth inhibition is -4% in assay [5] (setting [7]); 92% (active) in assay [5] (setting [8]); 90% (active) in assay [5] (at 50.0 µM); 5% in assay [6] (setting [7]); 95% (active) in assay [6] (setting [8]); 94.5% (active) in assay [6] (at 50.0 µM).
Turning to `CC(=O)C(C(=N)C#N)C(=O)Nc1ccccc1` (stereo not given), the growth inhibition in assay [1] (setting [7]) was 1%; in assay [1] (setting [8]), 10%; in assay [1] (at 50.0 µM), -6.9%; in assay [2] (setting [7]), 2%; in assay [2] (setting [8]) it was -12%; in assay [2] (at 50.0 µM) it was -34.5%. The growth inhibition in assay [3] (setting [7]) is -8%; in assay [3] (setting [8]), 7%; in assay [3] (at 50.0 µM), -22.7%; in assay [4] (setting [7]) it was -14%; in assay [4] (setting [8]) it was -2%; in assay [4] (at 50.0 µM), 33.6%. Further, the growth inhibition in assay [5] (setting [7]) was 6%; in assay [5] (setting [8]), -2%; in assay [5] (at 50.0 µM), -44%; in assay [6] (setting [7]) it was 0%; in assay [6] (setting [8]) it was 6%; in assay [6] (at 50.0 µM), -15.2%.
Regarding `COc1ccc(CCNC(=S)/N=C\C(C(=O)c2ccccc2)=C(\O)c2ccccc2)cc1OC`, the growth inhibition in assay [1] (setting [7]) was 1%; in assay [1] (setting [8]) it was 95% (active); in assay [1] (at 50.0 µM) it was 99% (active); in assay [2] (setting [7]) it was 0%; in assay [2] (setting [8]) it was 93% (active); in assay [2] (at 50.0 µM) it was 98.8% (active). In addition, the growth inhibition in assay [3] (setting [7]) was -2%; in assay [3] (setting [8]) it was 75% (active); in assay [3] (at 50.0 µM), 99% (active); in assay [4] (setting [7]), -25%; in assay [4] (setting [8]) it was 98% (active); in assay [4] (at 50.0 µM), 97.8% (active). Further, the growth inhibition in assay [5] (setting [7]) is 0%; in assay [5] (setting [8]), 99% (active); in assay [5] (at 50.0 µM) it was 98.8% (active); in assay [6] (setting [7]) it was 3%; in assay [6] (setting [8]), 97% (active); in assay [6] (at 50.0 µM) it was 98.6% (active).
In the case of `Clc1cccc2c(-c3ccccc3)c3cccc(Cl)c3cc12`, the growth inhibition in assay [1] (setting [7]) was 4%; in assay [1] (setting [8]), 45%; in assay [1] (at 50.0 µM), 58.8%; in assay [2] (setting [7]), 3%; in assay [2] (setting [8]) it was 50%; in assay [2] (at 50.0 µM), 39.6%. Besides, the growth inhibition was 8% in assay [3] (setting [7]); 35% in assay [3] (setting [8]); 42.2% in assay [3] (at 50.0 µM); 6% in assay [4] (setting [7]); 54% in assay [4] (setting [8]); 50.9% in assay [4] (at 50.0 µM). Also, the growth inhibition in assay [5] (setting [7]) is -2%; in assay [5] (setting [8]), 51%; in assay [5] (at 50.0 µM) it was 36.2%; in assay [6] (setting [7]), 1%; in assay [6] (setting [8]), 68%; in assay [6] (at 50.0 µM), 91.4% (active).
Turning to `O=[N+]([O-])c1ccc2c(Nc3ccccc3-c3ccccc3Nc3c4ccccc4nc4cc([N+](=O)[O-])ccc34)c3ccccc3nc2c1`, the growth inhibition is 29% in assay [1] (setting [7]); 96% (active) in assay [1] (setting [8]); 90.9% (active) in assay [1] (at 50.0 µM); 22% in assay [2] (setting [7]); 98% (active) in assay [2] (setting [8]); 90% (active) in assay [2] (at 50.0 µM). Moreover, the growth inhibition in assay [3] (setting [7]) was 18%; in assay [3] (setting [8]) it was 98% (active); in assay [3] (at 50.0 µM), 91% (active); in assay [4] (setting [7]), 30%; in assay [4] (setting [8]), 98% (active); in assay [4] (at 50.0 µM) it was 90.8% (active). Besides, the growth inhibition is 27% in assay [5] (setting [7]); 98% (active) in assay [5] (setting [8]); 87.4% (active) in assay [5] (at 50.0 µM); 38% in assay [6] (setting [7]); 96% (active) in assay [6] (setting [8]); 88.9% (active) in assay [6] (at 50.0 µM).
As for `Cc1ccc(C)c(NC(=O)CCC(=O)CC(=O)c2ccncc2)c1`, the growth inhibition was -4% in assay [1] (setting [7]); 12% in assay [1] (setting [8]); -32% in assay [1] (at 50.0 µM); 3% in assay [2] (setting [7]); 4% in assay [2] (setting [8]); 7.45% in assay [2] (at 50.0 µM). In addition, the growth inhibition in assay [3] (setting [7]) is 8%; in assay [3] (setting [8]), 4%; in assay [3] (at 50.0 µM), 16.8%; in assay [4] (setting [7]), -4%; in assay [4] (setting [8]) it was 3%; in assay [4] (at 50.0 µM), 1.25%. Also, the growth inhibition in assay [5] (setting [7]) was -7%; in assay [5] (setting [8]), 4%; in assay [5] (at 50.0 µM) it was 10.7%; in assay [6] (setting [7]), 0%; in assay [6] (setting [8]), -1%; in assay [6] (at 50.0 µM) it was 24.1%.
Consider `O=C1C=CC(=O)N1c1ccc2c(c1)Cc1cc(Cl)ccc1-2`, for which the growth inhibition in assay [1] (setting [7]) was -48%; in assay [1] (setting [8]), 92% (active); in assay [1] (at 50.0 µM), 13.6%; in assay [2] (setting [7]), 8%; in assay [2] (setting [8]), 96% (active); in assay [2] (at 50.0 µM), 78.3% (active). Moreover, the growth inhibition in assay [3] (setting [7]) is -5%; in assay [3] (setting [8]), 93% (active); in assay [3] (at 50.0 µM) it was 79.2% (active); in assay [4] (setting [7]) it was -3%; in assay [4] (setting [8]) it was 27%; in assay [4] (at 50.0 µM) it was -72%. The growth inhibition in assay [5] (setting [7]) was 11%; in assay [5] (setting [8]), 82% (active); in assay [5] (at 50.0 µM), 72.3% (active); in assay [6] (setting [7]), 26%; in assay [6] (setting [8]), 97% (active); in assay [6] (at 50.0 µM), 68.9%.
On to `CCN(CC)CCCOC(=O)C(c1ccccc1)C1CCCCC1` (stereo not given), for which the growth inhibition in assay [1] (setting [7]) is 4%; in assay [1] (setting [8]), 63%; in assay [1] (at 50.0 µM), 88.5% (active); in assay [2] (setting [7]), 11%; in assay [2] (setting [8]) it was 71% (active); in assay [2] (at 50.0 µM) it was 67.5%. For the same molecule, the growth inhibition is 22% in assay [3] (setting [7]); 94% (active) in assay [3] (setting [8]); 90.7% (active) in assay [3] (at 50.0 µM); 13% in assay [4] (setting [7]); 41% in assay [4] (setting [8]); 88.5% (active) in assay [4] (at 50.0 µM). Further, the growth inhibition in assay [5] (setting [7]) was 16%; in assay [5] (setting [8]), 83% (active); in assay [5] (at 50.0 µM), 94.1% (active); in assay [6] (setting [7]), 41%; in assay [6] (setting [8]), 97% (active); in assay [6] (at 50.0 µM), 98% (active).
Turning to `O=C(Nc1ccc2c(c1)Cc1cc([N+](=O)[O-])c(F)cc1-2)C(F)(F)F`, the growth inhibition in assay [1] (setting [7]) is 13%; in assay [1] (setting [8]), 4%; in assay [1] (at 50.0 µM), 5.25%; in assay [2] (setting [7]) it was 1%; in assay [2] (setting [8]), 2%; in assay [2] (at 50.0 µM), 49.2%. Moreover, the growth inhibition is 3% in assay [3] (setting [7]); -20% in assay [3] (setting [8]); 6.55% in assay [3] (at 50.0 µM); 0% in assay [4] (setting [7]); 7% in assay [4] (setting [8]); -2.1% in assay [4] (at 50.0 µM). Further, the growth inhibition in assay [5] (setting [7]) was -3%; in assay [5] (setting [8]), 0%; in assay [5] (at 50.0 µM), -4.35%; in assay [6] (setting [7]), 3%; in assay [6] (setting [8]), 3%; in assay [6] (at 50.0 µM), 28.5%.
